Screens deposited in PubChem BioAssay by National Center for Advancing Translational Sciences (NCATS).
Sampled rows, rich in hits. Any-hit rate of the full collection: about 2.8%.
KDM5B inh: blocks human KDM5B histone demethylase activity; KDM5B demethylase, FDH-coupled NADH fluorescence (FDH is formaldehyde dehydrogenase); Q9UGL1; AID 1347165; 220,000 compounds, 2.6% hits; Potency, µM (top dose mostly 57.7 µM), hits mostly inhibitors; also: potency is read from the fitted curve at half-maximal effect; 0% is about no effect; nearly all actives have a fitted effect of over 70% in size
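Coupled FDH/NAD⁺ fluorescence readout. KDM5BΔAP 200 nM final; compound titration, 10 min RT preincubation; substrate mix 12.5 µM H3K4me3, 25 µM 2-OG, 50 µM Fe(II), 100 µM ascorbate, 0.25 mM NAD⁺, 0.25 U/mL FDH; ΔRFU over 30 min.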
IP6K1 inhibitor: inhibitors of human IP6K1 | Q92551 | IP6K1 kinase, ADP-Glo luminescence, 2 h; stronger effect = lower value | activity change, % (series mostly up to about 58 µM) | 140,000 compounds, 0.81% hits | AID 1645851; in the data active = activity change below about -25%; also: % is scaled to controls: 0 for no effect and ±100 for the full control effect
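ADP-Glo luminescence measures ADP made by human IP6K1 during a 2 h RT reaction with ATP/IP6 (mix at 1.3 mM/130 uM); top library doses 57.5 and 19.1 uM final.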
IP6K1 inh cnf: confirmation of human IP6K1 inhibitors | recombinant IP6K1 kinase, ADP-Glo luminescence, 2 h | 1,200 compounds, 13% hits | shares compounds with IP6K1 inhibitor | Potency, µM (doses to about 49 µM), without a hit: top-dose activity change, negative = inhibition, hits mostly inhibitors | AID 1645852; also: potency is read from the fitted curve at half-maximal effect; % is scaled to controls: 0 for no effect and ±100 for the full control effect; nearly all actives have a fitted effect of over 65% in size
Numbers without * were called inactive; i = inactive; ? = inconclusive; . = no result given; ! = a repeat was not active. Unless noted, calls follow the shape of the dose curve; as a rule, active = well fitted inhibition curve with a large enough effect; inconclusive = small, poorly fitted or top-dose-only effect; inactive = no such curve, though single readings can be large or run the other way.

SMILES	KDM5B inh	IP6K1 inhibitor	IP6K1 inh cnf
O=C(c1ccco1)N(Cc1cccnc1)c1nc2ccc(F)cc2s1	i	-27*	-17%
Cc1ccc2nc(C(C)NC(=O)c3cnc(-c4ccccn4)[nH]c3=O)[nH]c2c1 (configuration not stated)	?	-36*	?
O=C(CSc1nc2c(cnn2-c2ccc(F)cc2)c(=O)[nH]1)Nc1ccc(Br)cc1	i	-28*	-1%
N#Cc1cccc(NC(=O)N[C@H]2CO[C@H]3[C@@H]2OC[C@@H]3Nc2nccc(-c3cccs3)n2)c1	i	4	.
CC(C)Oc1cccc(-c2nnc(CCC(=O)NCCc3cccs3)c(=O)[nH]2)c1	i	-27*	?
CC1=C(C(=O)Nc2ccc(C)cc2C)C(c2cccs2)n2nc(SCc3ccccc3Cl)nc2N1 (configuration not stated)	i	-26*	23%
CNC(=O)[C@H]1C[C@]2(CCCCN(CCO)C2=O)N(C(=O)Cc2cccs2)[C@H]1c1ccco1	.	-5	.
O=C(Cc1c[nH]c2ncc(-c3ccc(F)c(Cl)c3)cc12)NCc1cccnc1	32µM*	-26*	?
O=C(NC1CC1)C1CCN(C(=O)c2ccc(-c3cccs3)cc2)CC1	.	17	.
COc1ccccc1-c1nc2nccc(-c3ccccc3)n2n1	i	-5	.
Cc1nnc2ccc(N3CCC(NC(=O)c4ccccc4F)C3)nn12 (configuration not stated)	.	8	.
O=C(CCCCn1c(=O)c2ccccc2n(Cc2cccc(Cl)c2)c1=O)NCc1ccc2c(c1)OCO2	i	-28*	-7%
COc1ccc(Cc2nc3nccc(-c4ccsc4)n3n2)cc1	i	-11	.
COCCNC(=O)C1CCN(c2nccc(Nc3ccccc3OC)n2)CC1	.	14	.
O=[S+]([O-])(c1cccs1)N1CCCN(c2ccc3nnc(C4CC4)n3n2)CC1	.	5	.
CC(NC(=O)c1cc(-c2ccccn2)nc2ccccc12)c1ccncc1 (configuration not stated)	i	.	.
N#Cc1cccc(NC(=O)c2cc3c(s2)-c2ccc(Cl)cc2SC3)c1	?	-50*	-26%
Cc1cc(C)c(CNCCS(=O)(=O)c2ccccc2)c(C)c1	i	.	.
CN(C)c1ccc(-c2cc(-c3ccc(=O)[nH]c3)c3cncn3c2)cc1	?	0	-14%
CCCCNC(=O)C12CC3CC(C1)CC(c1ccccc1)(C3)C2	i	.	.
COc1ccc(C2Cn3cnc(C(=O)N4CCC(C(=O)Nc5ccc(C)cc5)CC4)c3CO2)cc1 (configuration not stated)	i	0	.
O=C(NCC1CC1)c1ccc2nnc(Cc3ccco3)n2c1	.	-27*!	?
O=S(Cc1ccc(Cl)cc1)Cc1cccc(C(F)(F)F)c1 (configuration not stated)	i	.	.
Cc1nnc2ccc(N3CCCC(NC(=O)c4ccccc4Cl)C3)nn12 (configuration not stated)	.	-8	.
C=CCOc1c(OC)ccc2c1CN(C(C)C)C(=O)CCN2CC(O)COCc1ccco1 (configuration not stated)	.	2	.
SMILES	KDM5B inh	IP6K1 inhibitor	IP6K1 inh cnf
N#Cc1cccc(NC(=O)N2C[C@@H]3C[C@H](C2)c2ccc(-c4ccc(OC(F)(F)F)cc4)c(=O)n2C3)c1	i	-8	.
C=CC(=O)Nc1cc(Nc2nccc(-c3cn(C)c4ccccc34)n2)c(OC)cc1N(C)CCN(C)C	.	116	.
COc1ccccc1Cn1c(=O)c(C(=O)N2CCC(Cc3ccccc3)CC2)nc2cccnc21	.	5	.
CO/N=C(/C(=O)N[C@@H]1C(=O)N2C(C(=O)O)=C(CSC(=O)c3ccco3)CS[C@H]12)c1csc(N)n1	.	-49*!	?
CCOCCNc1ncnc2c1CN(c1cccc(C)c1)C(=O)CN2C	.	-4	.
CN(CC(=O)NCc1ccco1)C(=O)c1ccc(S(=O)(=O)Nc2ccccc2)cc1	i	.	.
O=C(NCCc1ccccc1)c1nc2sccn2c1-c1cccc(C(F)(F)F)c1	.	-4	.
O=C(NCc1ccc(F)cc1)c1ccc2nnc(-c3ccc(F)cc3)n2c1	.	13	.
O=C(Cn1ccn2nc3c(c2c1=O)CCCCC3)Nc1ccccc1	?	8	.
Cc1ccccc1-c1cc(C(=O)NCc2cnn(C)c2)c2c(c1)N(C)CCO2	32µM*	-25*	?
CCOc1ccc2c(n1)CCN(C(=O)Cc1cccc(OC)c1)C2	i	-26*	-23%
O=C(Nc1cnc(N2CCC(N3CCCCC3)CC2)c(C(=O)O)c1)c1ccc(Br)cc1	?	-34*	?
CC(=O)N1CCCC(COc2ccccc2C(=O)N2CCC(C)CC2)C1 (configuration not stated)	.	11	.
COc1ccc(C(=O)N[C@@H]2CN(C(=O)Nc3ccc(OC(F)(F)F)cc3)CCC[C@H]2O)cc1	i	3	.
Cc1cc(C)n(Cc2ccc(C(=O)N3CCCCCC3c3nnc(-c4ccccc4)o3)o2)n1 (configuration not stated)	.	-4	.
O=C(c1nc(-c2ccc(Cl)nc2)c2ccccn12)N1CCN(c2ncccn2)CC1	?	-8	.
COc1ccccc1CCC(=O)NCc1nnc2ccc(-c3ccc(C)cc3)nn12	i	-8	.
